Holding throughout (details): Compound Concentration (nM):1000
Test [1] relates to T1, MRCKA.
T1 construct: gene CDC42BPA

The test system of test [2] is T2, MRCKB.
T2 construct: gene CDC42BPB

Test [3] concerns MST1R.
In test [4] the test system is T3, MST1.
T3 construct: gene STK4

Test [5] concerns T4, MST2.
T4 construct: gene STK3

Test [6] relates to T5, MST3.
T5 construct: gene STK24

The test system of test [7] is MST4.
Test [8] relates to MTOR.
In test [9] the test system is MUSK.
For test [10], the system named is MYLK2.
The subject of test [11] is MYLK4.
In test [12] the test system is MYLK.
The subject of test [13] is MYO3A.
Test [14] concerns MYO3B.
Test [15] has as its system T6, NDR1.
T6 construct: gene STK38

Test [16] deals with T7, NDR2.
T7 construct: gene STK38L

In test [17] the test system is NEK10.
Test [18] concerns NEK11.
Test [19] has as its system NEK1.
Test [20] concerns NEK2.

The text below walks through data of publication PMC7826789 (International Journal of Molecular Sciences, 2021).
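Also: KINOMEscan scanMAX binding as percent activity remaining versus control; lower means stronger binding.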

As for `COc1ccc2c(-c3ccnc(Nc4cccc(OC(F)(F)F)c4)n3)cnn2n1` [GW810372X], the “Percent Control” value in test [1] is 100%; in [2], 99%; in test [3], 100%; in test [4], 100%; in [5], 100%; in [6], 98%. Also, the “Percent Control” value in test [7] was 60%; in [8], 100%; in [9], 100%; in [10], 100%; in test [11], 60%; in [12], 100%. Further, the “Percent Control” value in test [13] is 100%; in test [14] it was 100%; in [15], 100%; in test [16], 96%; in [17] it was 100%; in test [18], 100%. The “Percent Control” value in test [19] was 85%; in [20] it was 100%.
As to `COc1ccc2cc(-c3c(-c4ccncc4)nc(-c4ccc(S(C)(=O)=O)cc4C)n3C)ccc2c1` [SB-633825], the “Percent Control” value in test [1] is 93%; in test [2], 88%; in [3] it was 85%; in test [4] it was 66%; in [5], 60%; in [6] it was 100%. Further, the “Percent Control” value in test [7] is 82%; in test [8], 100%; in [9] it was 99%; in test [10], 100%; in [11], 93%; in test [12] it was 82%. The “Percent Control” value was 53% in [13]; 18% in [14]; 77% in test [15]; 63% in [16]; 69% in test [17]; 90% in [18]. The “Percent Control” value in test [19] is 100%; in test [20], 93%.
`CCS(=O)(=O)c1ccc(OC)c(Nc2ncc(-c3cccc(OC)c3)o2)c1` [GW580509X]: the “Percent Control” value in [1], in test [2], in test [3], in test [4], in test [5] and in [6] was 100% in each case. In addition, the “Percent Control” value is 100% in test [7]; 100% in test [8]; 100% in test [9]; 100% in test [10]; 100% in test [11]; 94% in [12]. The “Percent Control” value in [13] is 97%; in test [14], 100%; in test [15], 100%; in test [16], 100%; in test [17] it was 100%; in [18] it was 100%. The figures for the “Percent Control” value in [19] and in test [20] were 98% and 100%, respectively.
With `O=C(Nc1n[nH]c2nc(-c3ccc(O)cc3)c(Br)cc12)C1CC1` [SB-725317], the “Percent Control” value in [1], in [2], in test [3], in test [4], in [5] and in test [6] was 100% in each case. For the same molecule, the “Percent Control” value was 77% in test [7]; 100% in test [8]; 100% in test [9]; 5.9% in [10]; 100% in [11]; 56% in test [12]. Further, the “Percent Control” value in test [13] was 48%; in test [14] it was 100%; in test [15] it was 100%; in [16], 100%; in [17], 100%; in test [18] it was 100%. For the same molecule, the “Percent Control” value in test [19] was 99%; in [20], 100%.
As for `CCc1ccc(Oc2nccc(-c3c(-c4ccc(F)cc4)ncn3C3CCNCC3)n2)cc1` [SB-242719], the “Percent Control” value in test [1] is 68%; in test [2], 17%; in test [3] it was 100%; in test [4] it was 88%; in test [5] it was 66%; in test [6] it was 90%. Further, the “Percent Control” value in test [7] was 61%; in test [8] it was 89%; in [9], 100%; in test [10] it was 80%; in test [11] it was 98%; in test [12], 100%. The “Percent Control” value in test [13] was 87%; in test [14] it was 100%; in test [15] it was 92%; in test [16], 96%; in test [17] it was 99%; in [18], 100%. The “Percent Control” value in test [19] is 100%; in test [20], 96%.
Consider `CN1CCN(C(=O)c2ccc(NC(=O)Nc3ccc(N(C)c4ccnc(Nc5ccc(CS(C)(=O)=O)cc5)n4)cc3)cc2)CC1.Cl` [GW830263A], for which the “Percent Control” value in test [1] is 89%; in test [2] it was 86%; in test [3] it was 41%; in [4], 96%; in [5], 16%; in test [6], 47%. Besides, the “Percent Control” value is 11% in test [7]; 100% in test [8]; 11% in test [9]; 36% in test [10]; 98% in [11]; 100% in test [12]. The “Percent Control” value was 7% in test [13]; 23% in [14]; 54% in test [15]; 100% in [16]; 94% in test [17]; 100% in test [18]. The “Percent Control” value in test [19] was 63%; in test [20] it was 89%.
Turning to `Nc1ncnc2occ(-c3ccc(NC(=O)Nc4cc(C(F)(F)F)ccc4F)cc3)c12` [GW770249X], the “Percent Control” value in [1] was 100%; in [2], 100%; in test [3], 100%; in test [4], 100%; in test [5] it was 83%; in [6], 82%. In addition, the “Percent Control” value in test [7] was 59%; in test [8] it was 100%; in test [9], 1.4%; in [10], 83%; in test [11], 100%; in test [12], 100%. The “Percent Control” value was 9.7% in test [13]; 15% in test [14]; 94% in test [15]; 100% in test [16]; 100% in [17]; 100% in test [18]. The “Percent Control” value in test [19] is 89%; in test [20], 77%.
For `CC1=C(C(=O)Nc2ccc3[nH]ncc3c2)C(c2ccc(Cl)c(Cl)c2)CC(=O)N1` (centres unmarked) [GSK299115A], the “Percent Control” value is 100% in test [1]; 75% in test [2]; 91% in [3]; 90% in test [4]; 94% in test [5]; 70% in test [6]. The “Percent Control” value in test [7] was 66%; in [8], 100%; in test [9], 100%; in test [10], 100%; in [11], 91%; in [12], 100%. Further, the “Percent Control” value is 88% in test [13]; 90% in test [14]; 21% in [15]; 67% in test [16]; 72% in test [17]; 86% in test [18]. Moreover, the entries for the “Percent Control” value in [19] and in test [20] were 84% and 97%, respectively.
As to `NS(=O)(=O)c1ccc(N/N=C2\C(=O)Nc3ccc(-c4cnco4)cc32)cc1` [GW276655], the “Percent Control” value in test [1] is 100%; in test [2] it was 98%; in test [3] it was 92%; in [4], 100%; in test [5], 40%; in test [6], 77%. Also, the “Percent Control” value in [7] is 53%; in [8], 100%; in test [9], 100%; in test [10] it was 73%; in test [11] it was 49%; in test [12], 50%. Moreover, the “Percent Control” value in [13] was 77%; in test [14], 100%; in [15] it was 67%; in test [16], 68%; in test [17] it was 89%; in test [18], 93%. Also, the “Percent Control” value in test [19] is 71%; in test [20], 100%.
For `Cl.O=C(Nc1ccc(Oc2ccc3[nH]c(NC(=O)c4ccco4)nc3c2)cc1)Nc1cc(C(F)(F)F)ccc1F` [GW683134A], the “Percent Control” value in test [1] is 94%; in test [2], 89%; in [3] it was 100%; in test [4], 100%; in test [5], 100%; in test [6], 100%. The “Percent Control” value in test [7] was 87%; in test [8], 100%; in test [9], 5.6%; in test [10], 38%; in test [11], 100%; in [12], 100%. Besides, the “Percent Control” value in [13] is 100%; in test [14], 100%; in test [15], 100%; in test [16] it was 76%; in test [17] it was 100%; in test [18], 100%. Moreover, the “Percent Control” value is 80% in test [19] and 100% in test [20].
